Results published in PubChem BioAssay (Tox21).
Results filed as inconclusive are left out. Active and inactive are the calls of the source. Unless noted, calls come from the whole dose curve.

Key:
[1] = qHTS assay to identify small molecule antagonists of the estrogen related receptor signaling pathway with the pleiotropic PPARgamma coactivator (PGC) from Tox21 10K library - cell viability counter screen (AID 1224840; active = well fitted cell-killing curve with a large enough effect in the repeat runs, not every such curve was filed as active; note: nearly all actives have a fitted effect of over 40% in size)
Method in brief: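 Cell viability is measured by CellTiter-Fluor fluorescence in PGC/ERR cells that receive compounds after a 6-hour attachment period and are then incubated 17.5 hours at 37 C.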

[2] = biological target: Thyrotropin receptor (Homo sapiens) (UniProt P16473); assay: qHTS assay to identify small molecule agonists of the thyroid stimulating hormone receptor (TSHR) signaling pathway (AID 1224843); note: nearly all actives have a fitted effect of over 45% in size
Method in brief: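 Compounds are titrated over 15 concentrations, in triplicate, onto TSHR-HEK293 cells seeded at 800/well. Plates sit 30 min at room temperature before cAMP-d2 and anti-cAMP cryptate are added; signal is read after a further hour.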

[3] = qHTS assay to identify small molecule agonists of H2AX (AID 1224845; active = well fitted activation curve with a large enough effect in the signal ratio in the repeat runs, not every such curve was filed as active; the % refers to the signal ratio)
Method in brief: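 Wild-type CHO-K1 cells plated overnight, then exposed 3 hr at 37C to compounds at 15 concentrations (0.76% DMSO). Lysed, then HTRF anti-pH2AX(S139)-cryptate/anti-H2AX-d2 detection after 24 hr at room temperature; emissions 665 and 620 nm.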

[4] = qHTS assay to identify small molecule agonists of the hypoxia (HIF-1) signaling pathway (AID 1224846; active = well fitted activation curve with a large enough effect in the signal ratio in the repeat runs, not every such curve was filed as active; the % refers to the signal ratio)
Method in brief: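 Agonist mode reporter screen. ME-180 cells stably expressing bla under HRE control received test compounds in DMSO for 17 hrs (37C, 5% CO2), and beta-lactamase activity was then detected with the CCF4-AM FRET substrate.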

[5] = qHTS assay to identify small molecule agonists of H2AX - cell viability counter screen (AID 1224847); note: top concentration of the series differs between compounds; nearly all actives have a fitted effect of over 30% in size
Method in brief: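 Read-out: CellTiter-Glo luminescence, 30 min RT. Cells: wild-type CHO-K1, 1000/well, 10% FBS, plated overnight at 37C. Treatment: 15 concentrations, 3 hr, 37C, 0.76% DMSO.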

[6] = qHTS assay to identify small molecule agonists of the hypoxia (HIF-1) signaling pathway - cell viability counter screen (AID 1224844); note: nearly all actives have a fitted effect of over 50% in size
Method in brief: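 Viability counter screen: HRE-bla ME-180 cells plated 5 hrs before compound addition, treated 17 hrs at 37C and 5% CO2, then CellTiter-Glo added after the FRET reporter read; luminescence after 30 min.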

[7] = qHTS assay to identify small molecule antagonists of the estrogen related receptor signaling pathway with the pleiotropic PPARgamma coactivator (PGC) from Tox21 10K library (AID 1224841; call rule not given here; note: series mostly up to about 92 µM; actives are mostly falling curves and most rising ones were filed inactive; nearly all actives have a fitted effect of over 50% in size)
Method in brief: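 Cells stably carrying the PGC/ERR reporter, seeded at 2,000 per well, received pin-transferred compounds 6 h post-plating. Exposure lasted 18 h at 37 C. Signal: One-Glo luminescence.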

[8] = qHTS assay to identify small molecule agonists of the estrogen related receptor signaling pathway with the pleiotropic PPARgamma coactivator (PGC) from Tox21 10K library (AID 1224842; active = well fitted curve in the direction sought with a large enough effect in the repeat runs; an effect the other way counts as inactive or inconclusive; note: nearly all actives have a fitted effect of over 15% in size)
Method in brief: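 PGC/ERR reporter cells (NTP line) were seeded 2,000 per well, rested 6 h at 37 C/5% CO2, then pin-dosed with compounds in DMSO for 18 h at 37 C; luciferase read by One-Glo luminescence after 30 min at room temperature.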

[9] = qHTS assay to identify small molecule antagonists of the estrogen related receptor (ERR) signaling pathway from Tox21 library (AID 1224848; active = well fitted curve in the direction sought with a large enough effect in the repeat runs; an effect the other way counts as inactive or inconclusive; note: nearly all actives have a fitted effect of over 50% in size; note: potency is the fitted concentration of half-maximal effect)
Method in brief: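 First, 2,000 ERR cells per well were plated and held 6 h at 37 C/5% CO2. Next, compounds in DMSO were pinned in and left 18 h at 37 C. Finally, ONE-Glo was added and luminescence read after 30 min at room temperature.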
% is set by controls: 0 for no effect and ±100 for the full control effect.

Chain of Thyrotropin receptor (Homo sapiens) (P16473 whole entry, looked up): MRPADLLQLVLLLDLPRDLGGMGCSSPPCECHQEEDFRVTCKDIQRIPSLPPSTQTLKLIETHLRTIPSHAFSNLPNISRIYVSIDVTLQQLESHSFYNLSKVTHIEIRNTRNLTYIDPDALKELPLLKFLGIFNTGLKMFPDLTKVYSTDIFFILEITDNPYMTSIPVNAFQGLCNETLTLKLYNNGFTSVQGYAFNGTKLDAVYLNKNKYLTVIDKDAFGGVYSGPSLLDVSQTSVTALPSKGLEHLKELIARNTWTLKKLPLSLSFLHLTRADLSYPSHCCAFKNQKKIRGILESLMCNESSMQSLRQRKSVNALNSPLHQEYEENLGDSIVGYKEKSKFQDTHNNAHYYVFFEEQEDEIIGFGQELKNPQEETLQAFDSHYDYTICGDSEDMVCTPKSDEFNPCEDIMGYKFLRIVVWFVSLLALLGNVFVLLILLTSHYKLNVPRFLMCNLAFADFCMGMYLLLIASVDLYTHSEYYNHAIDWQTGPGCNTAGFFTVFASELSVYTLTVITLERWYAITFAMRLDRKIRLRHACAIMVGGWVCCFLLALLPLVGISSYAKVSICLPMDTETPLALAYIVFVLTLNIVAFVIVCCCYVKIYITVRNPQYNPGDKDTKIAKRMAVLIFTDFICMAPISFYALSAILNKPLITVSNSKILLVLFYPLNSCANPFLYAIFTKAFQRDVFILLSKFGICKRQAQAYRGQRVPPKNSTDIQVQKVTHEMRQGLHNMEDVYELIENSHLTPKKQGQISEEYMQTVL

COC(OC)C(C)c1ccccc1 (configuration not stated)
inactive: outcome [1] | outcome [2] | outcome [3] | outcome [4] | Potency [5]

CCN1CN(CC)CN(CC)C1
inactive: outcome [1] | outcome [2] | outcome [3] | outcome [4]

CCN(CC)C(=O)C1CN2CCc3cc(OC)c(OC)cc3C2CC1OC(C)=O (configuration not stated)
inactive: outcome [1] | outcome [2] | outcome [3] | outcome [4] | Potency [5]

O=C1CC[C@H](C(=O)N2CCCCC2)N1
inactive: outcome [1] | outcome [2] | outcome [6] | outcome [3] | outcome [4] | Potency [5]

O=C1NC2NC(=O)NC2N1 (configuration not stated)
inactive: outcome [1] | outcome [2] | outcome [6] | outcome [3] | outcome [4] | Potency [5]

NCCc1ccn[nH]1
inactive: outcome [1] | outcome [2] | outcome [6] | outcome [3] | Potency [5]

CCCCC(CC)C(=O)OC(C)C (configuration not stated)
inactive: outcome [1] | outcome [6] | outcome [3] | outcome [4] | Potency [5]

CCCCCCCCCCCCC
inactive: outcome [1] | outcome [2] | outcome [3] | outcome [4] | Potency [5]

CCOC(=O)CC(CC(=O)OCC)(OC(C)=O)C(=O)OCC
inactive: outcome [1] | outcome [6] | outcome [3] | outcome [4] | Potency [5]

Cc1ccccc1N1CCN(CCc2nnc3n2CCCC3)CC1
inactive: outcome [1] | outcome [2] | outcome [6] | outcome [3] | outcome [4] | Potency [5]

Nc1cc(C(=O)O)ccc1Cl
inactive: outcome [1] | outcome [2] | outcome [6] | outcome [3] | Potency [5]

Nc1ccc(S(=O)(=O)NC(=O)c2ccccc2)cc1
inactive: outcome [1] | outcome [2] | outcome [6] | Potency [5]

CC1=CC[C@H](CC=O)C1(C)C
inactive: outcome [1] | outcome [2] | outcome [3] | outcome [4] | Potency [5]

Cc1nc2ccccc2c(=O)o1
inactive: outcome [1] | outcome [2] | outcome [3] | outcome [4] | Potency [5]

Nc1ccnc(=O)[nH]1
inactive: outcome [1] | outcome [2] | outcome [3] | outcome [4] | Potency [5]

Cc1cc(C)cc([N+](=O)[O-])c1
inactive: outcome [1] | outcome [2] | outcome [3] | outcome [4] | Potency [5]

CCCCCCCC/C=C\CCCCCCCC(=O)OC[C@@H](O)[C@H]1OC[C@H](O)[C@H]1O
inactive: outcome [2] | outcome [6] | outcome [3] | outcome [4] | Potency [5]

COc1cc(C=O)ccc1OC(=O)C(C)C
inactive: Potency [7] | outcome [8] | outcome [2] | outcome [6] | outcome [3] | outcome [4] | Potency [5] | Potency [9]

C[C@H]1O[C@H](O[C@H]2[C@H](O)[C@@H](O)[C@@H](O[C@H]3[C@H](O)[C@@H](O)[C@H](O)O[C@@H]3CO)O[C@@H]2CO)[C@H](O)[C@@H](O)[C@@H]1N[C@H]1C=C(CO)[C@@H](O)[C@H](O)[C@H]1O
inactive: outcome [1] | outcome [6] | outcome [3] | outcome [4] | Potency [5]

Cc1cc(O)c2c(c1)C(=O)c1cccc(O)c1C2=O
inactive: outcome [6] | outcome [3] | outcome [4] | Potency [5]

O=C(O)/C=C/c1ccccc1
inactive: Potency [7] | outcome [8] | outcome [2] | outcome [6] | outcome [3] | outcome [4] | Potency [9]

c1ccc(CNc2ncnc3nc[nH]c23)cc1
inactive: outcome [2] | outcome [3] | Potency [5]

CC(C)CCCC(C)CC=O (configuration not stated)
inactive: outcome [6] | outcome [3] | outcome [4] | Potency [5]

Nc1ccc(/C=C/c2ccc(N)cc2S(=O)(=O)O)c(S(=O)(=O)O)c1
inactive: viability change, negative = cytotoxic [1] 2.38% [at 0.349 µM] | activity change, negative = cytotoxicity [6] -0.74% [at 0.29 µM] | activation (H2AX phosphorylation) [3] -0.0976% [at 0.582 µM] | activation [4] -0.978% [at 0.291 µM] | activity change, negative = cytotoxicity [5] 3.7% [at 0.582 µM] | activity, negative = inhibition [9] 4.28% [at 0.349 µM]

CNCc1ccccc1
inactive: Potency [7] | outcome [8] | outcome [6] | outcome [3] | outcome [4] | Potency [5] | Potency [9]

O=C(CN1CCN(Cc2ccc3c(c2)OCO3)CC1)N1c2ccccc2Sc2ccccc21
inactive: outcome [2] | outcome [6] | outcome [3] | outcome [4] | Potency [5]

CC(C)CCO
inactive: outcome [2] | outcome [3] | Potency [5]

CN=C(NC#N)NCCSCc1csc(N=C(N)N)n1
inactive: Potency [7] | outcome [8] | outcome [2] | outcome [6] | outcome [3] | outcome [4] | Potency [5] | Potency [9]

OC(CCN1CCCCC1)(c1ccccc1)c1ccccc1
inactive: outcome [1] | outcome [6] | outcome [3] | Potency [5]

O=P(O)(O)OCC(O)CO (configuration not stated)
inactive: Potency [7] | outcome [8] | outcome [6] | outcome [3] | outcome [4] | Potency [5] | Potency [9]

CCCCCCCC[Si](OCC)(OCC)OCC
inactive: outcome [6] | outcome [3] | outcome [4] | Potency [5]

C[C@H](CCC(=O)NCC(=O)O)[C@H]1CC[C@H]2[C@@H]3[C@H](O)C[C@@H]4C[C@H](O)CC[C@]4(C)[C@H]3C[C@H](O)[C@]12C
inactive: Potency [7] | outcome [8] | outcome [2] | outcome [3] | Potency [5] | Potency [9]

Cc1nc2n(c(=O)c1CCN1CCC(C(=O)c3ccc(F)cc3)CC1)CCS2
active: Potency [9] 11.9 µM
inactive: outcome [8] | outcome [2] | outcome [6] | outcome [3] | outcome [4] | Potency [5]

O=C(Nc1cccc(C2=NCCN2)c1)Nc1cccc(C2=NCCN2)c1
inactive: viability change, negative = cytotoxic [1] 0.87% [at 19 µM] | activity change, negative = cytotoxicity [6] 3.42% [at 15.8 µM] | activation (H2AX phosphorylation) [3] 0.307% [at 31.6 µM] | activation [4] -0.385% [at 15.8 µM] | activity change, negative = cytotoxicity [5] 4.49% [at 31.6 µM]

COCCOCCOCCOC
inactive: outcome [1] | outcome [3] | outcome [4] | Potency [5]

Cn1c(=O)c2c(ncn2CC2OCCO2)n(C)c1=O
inactive: Potency [7] | outcome [8] | outcome [6] | outcome [3] | outcome [4] | Potency [5] | Potency [9]

CC(=O)OCCCc1ccccc1
inactive: Potency [7] | outcome [8] | outcome [2] | outcome [3] | outcome [4] | Potency [5] | Potency [9]

CN(C1CCCCC1)S(=O)(=O)c1ccccc1N
inactive: outcome [8] | outcome [2] | outcome [6] | outcome [3] | outcome [4] | Potency [5] | Potency [9]

CC(=O)OC(C(=O)c1ccccc1)c1ccccc1 (configuration not stated)
inactive: outcome [2] | outcome [6] | outcome [3] | outcome [4] | Potency [5]

C=CCOCC(O)CCl (configuration not stated)
inactive: outcome [1] | outcome [6] | outcome [3] | outcome [4] | Potency [5]

CC(C)COC(=O)CCCCC(=O)OCC(C)C
inactive: outcome [3] | outcome [4] | Potency [5]

O=[Si]=O
inactive: Potency [7] | outcome [8] | outcome [6] | outcome [3] | outcome [4] | Potency [9]

CCCOC(=O)CCCCC(=O)OCCC
inactive: Potency [7] | outcome [8] | outcome [6] | outcome [3] | outcome [4] | Potency [5] | Potency [9]

CCN(CCC#N)c1ccccc1
inactive: outcome [2] | outcome [6] | outcome [3] | outcome [4] | Potency [5]

O=C(c1ccc2c(c1)C(=O)OC2=O)c1ccc2c(c1)C(=O)OC2=O
inactive: outcome [2] | outcome [6] | outcome [3] | outcome [4] | Potency [5]

CCS(=O)(=O)CCn1c([N+](=O)[O-])cnc1C
inactive: outcome [8] | outcome [2] | outcome [6] | outcome [3] | Potency [5] | Potency [9]

O=CN1CCOCC1
inactive: Potency [7] | outcome [8] | outcome [2] | outcome [6] | outcome [3] | outcome [4] | Potency [5] | Potency [9]

CCCO
inactive: outcome [1] | outcome [6] | outcome [3] | outcome [4] | Potency [5]

CO[Si](CCCS)(OC)OC
inactive: outcome [2] | outcome [6] | outcome [3] | outcome [4] | Potency [5]

CC(=O)Nc1ccc(C)cc1
inactive: Potency [7] | outcome [8] | outcome [6] | outcome [3] | outcome [4] | Potency [5] | Potency [9]

CCC(O)C(C)(C)C (configuration not stated)
inactive: outcome [2] | outcome [6] | outcome [3] | outcome [4] | Potency [5]

CN[C@@H]1[C@@H](O)[C@@H](O[C@@H]2[C@H](O)[C@H](O[C@H]3OC(CN)=CC[C@H]3N)[C@@H](N)C[C@H]2N)OCC1(C)O (some centres not stated)
inactive: Potency [7] | outcome [8] | outcome [2] | outcome [6] | outcome [3] | Potency [5] | Potency [9]

C[N+](C)(C)CC(O)CCl (configuration not stated)
inactive: outcome [2] | outcome [6] | outcome [3] | outcome [4] | Potency [5]

C=CCCCCCCCCCCC
inactive: activation [2] -0.0254% [at 8.39 µM] | activation (H2AX phosphorylation) [3] -0.58% [at 14 µM] | activation [4] -0.397% [at 7.01 µM] | activity change, negative = cytotoxicity [5] 3.67% [at 14 µM]
